Holding throughout (assay): NCI-60 one-dose screen, 48 h (100 = growth as untreated, 0 = no growth, -100 = all killed)
What all share (conditions): 10 µM unless noted

For assay [1], the system named is HCT-15 colon.
The subject of assay [2] is HT29 colon.
For assay [3], the system named is SNB-75 CNS.
In assay [4] the test system is SNB-19 CNS.
Assay [5] concerns U251 CNS.
Assay [6] deals with PC-3 prostate.
Assay [7] relates to SK-MEL-5 melanoma.
The subject of assay [8] is UACC-62 melanoma.
For assay [9], the system named is LOX IMVI melanoma.
The test system of assay [10] is SK-MEL-28 melanoma.
The subject of assay [11] is SK-MEL-2 melanoma.
The subject of assay [12] is EKVX NSCLC.
Assay [13] deals with SN12C renal.
For assay [14], the system named is UO-31 renal.
Assay [15] concerns TK-10 renal.
The subject of assay [16] is ACHN renal.
For assay [17], the system named is CAKI-1 renal.
Assay [18] relates to A498 renal.
The subject of assay [19] is CCRF-CEM leukemia.
The test system of assay [20] is MOLT-4 leukemia.

The panel holds about 83,000 compounds, 20% with a hit somewhere; the sample as a whole holds those more often.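 Step 1: grow cells in 96-well plates. Step 2: add test compound at a single concentration. Step 3: incubate 48 h. Step 4: record percent growth.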 A number with no mark means an inactive call. The source made the active and inactive calls. How the source made its calls: active means growth percent below 10; inactive means the rest.

Consider `N#Cc1c(-c2ccc(Br)cc2)nc2c(N=Nc3ccc(S(N)(=O)=O)cc3)c(N)nn2c1N`, for which the growth in [1] was 94.3%; in assay [2], 42.8%; in [3], 56.9%; in [4], 61.6%; in [5] it was 41.3%; in assay [6], 37.6%. For the same compound, the growth was 45.8% in assay [7]; 72.4% in assay [8]; 28.9% in assay [9]; 63.2% in assay [10]; 43.4% in assay [11]; 71.1% in [12]. Moreover, the growth in assay [13] was 45.6%; in [14], 59.5%; in [15], 73.2%; in assay [16] it was 71.1%; in [17], 52.5%; in [18] it was 65%. Also, the growth in assay [19] was -4.46% (active); in assay [20], 1.59% (active).

Take `C#COc1cccc(Nc2ncnc3cc(NC(=O)[C@H](C)Cl)ccc23)c1`: the growth in assay [1] was 9.91% [6.25 µM] (active); in [2], 1.38% [6.25 µM] (active); in assay [3], 3.55% [6.25 µM] (active); in assay [4], 19.3% [6.25 µM]; in [5] it was 3.14% [6.25 µM] (active); in assay [6], 95.3% [6.25 µM]. Also, the growth in [7] is 9.1% [6.25 µM] (active); in assay [8] it was 22.1% [6.25 µM]; in assay [9], 5.47% [6.25 µM] (active); in assay [10] it was 29.4% [6.25 µM]; in [11] it was 9.63% [6.25 µM] (active); in assay [12], 20.3% [6.25 µM]. Also, the growth in assay [13] was 10.6% [6.25 µM]; in assay [14], 27.1% [6.25 µM]; in assay [15], 9.65% [6.25 µM] (active); in assay [16] it was 17.1% [6.25 µM]; in assay [17], 26.2% [6.25 µM]; in [18] it was 2.08% [6.25 µM] (active). Further, the figures for the growth in assay [19] and in assay [20] were 102% [6.25 µM] and 98.6% [6.25 µM], respectively.

Regarding `Cc1ccc2c(c1)sc1nc(-c3c[nH]c4ccccc34)c(Nc3ccccc3)n12`, the growth is 105% in [1]; 104% in assay [2]; 89.8% in [3]; 94.9% in [4]; 106% in assay [5]; 90.4% in [6]. For the same compound, the growth in [7] was 113%; in assay [8] it was 89.4%; in assay [9] it was 96.3%; in assay [10] it was 110%; in assay [11], 109%; in [12], 101%. Besides, the growth in assay [13] is 102%; in assay [14], 77.3%; in [15], 114%; in assay [16], 100%; in assay [17], 79.8%; in assay [18] it was 109%. For the same compound, the growth is 107% in assay [19] and 98.7% in [20].

Take `CC(=O)O[C@H]1CC[C@]2(C)[C@H]3CC=C4[C@@H]5CC(C)(C)CC[C@]5(C(=O)N5CCN(CCC#N)CC5)CC[C@@]4(C)[C@]3(C)CC[C@H]2C1(C)C`: the growth in assay [1] was 20.3%; in [2], 12.4%; in assay [3], 53.8%; in assay [4], 63.2%; in assay [5], 12.4%; in [6] it was 19.5%. In addition, the growth in [7] was 7.89% (active); in assay [8] it was 38%; in [9] it was 20%; in assay [10], 52.2%; in assay [11] it was 68.7%; in assay [12], 65.8%. In addition, the growth in assay [13] was 53.4%; in assay [14] it was 30.2%; in [15], 54.1%; in assay [16], 28.2%; in assay [17], 35.1%; in assay [18] it was 5.98% (active). The growth was 27.5% in assay [19] and 19.7% in assay [20].

`Cc1ncc(C(=O)Nc2ccc(CN3CCN(C)CC3)c(C(F)(F)F)c2)cc1C#Cc1cnc(N)c2ccc(C#N)cc12`: the growth in assay [1] is -77.4% (active); in [2], -6.14% (active); in assay [3], -11.5% (active); in assay [4] it was 52%; in [5], 19.9%; in assay [6], 11.7%. Moreover, the growth in assay [7] is -79.7% (active); in assay [8] it was -8.26% (active); in [9] it was -90% (active); in assay [10], -55.9% (active); in assay [11], -6.37% (active); in [12] it was 50.4%. The growth is 10.4% in assay [13]; -24.4% (active) in assay [14]; 4.43% (active) in assay [15]; -79.6% (active) in assay [16]; -72.6% (active) in [17]; -41% (active) in [18]. Moreover, the growth is 3.7% (active) in assay [19] and 8.65% (active) in [20].

`COc1cc(-c2ccc(-c3ccc(C(=N)N)cc3)s2)cc(OC)c1OC`: the growth in assay [1] is 58.9%; in [2] it was 8.4% (active); in [3] it was 64.8%; in assay [4], 69.1%; in [5], 26.2%; in [6], 53.4%. Besides, the growth was 55.3% in assay [7]; 54.7% in assay [8]; 27.2% in [9]; 77.3% in assay [10]; 83.9% in [11]; 75.4% in assay [12]. The growth was 71.4% in [13]; 79.3% in assay [14]; 113% in assay [15]; 91.1% in [16]; 63.4% in assay [17]; 89.2% in assay [18]. For the same compound, the growth in assay [19] is 26.9%; in [20] it was -2.06% (active).

Take `COc1ccc(C/C(C)=C(\c2ccc(O)cc2)c2ccc(OCCN3CCCCC3)cc2)cc1`: the growth in assay [1] is 72.7%; in assay [2], 22.5%; in assay [3], 77%; in [4], 97.1%; in assay [5] it was 72.6%; in [6], 67.4%. In addition, the growth in assay [7] was 86.1%; in assay [8] it was 90.5%; in assay [9], 84.4%; in [10], 90.3%; in assay [11], 114%; in assay [12], 90.1%. Besides, the growth in [13] is 89.9%; in [14] it was 56.6%; in assay [15] it was 85.2%; in [16], 93.1%; in assay [17], 104%; in assay [18], 110%. For the same compound, the growth was 54.4% in assay [19] and 38.4% in assay [20].
